Rows were chosen to be rich in hits. Some 1.3% of all compounds tested hit in one or more screens of this group.
KCNH2 WT inh = qHTS for Inhibitors of KCHN2 3.1: Wildtype qHTS. Voltage-gated inwardly rectifying potassium channel KCNH2 (Homo sapiens), Q12809. U2OS, BacMam KCNH2, thallium flux FluxOr; stronger effect = lower value. activity change, % at 1.84 µM. 340,000 compounds, 0.37% hits;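 active = maximum activity change below -70%; inconclusive = maximum activity change between -70% and -50%; inactive = maximum activity change above -50%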; note: % is set by controls: 0 for no effect and ±100 for the full control effect
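U2OS cells transduced with wild-type KCNH2 virus are loaded with FluxOr dye for 45 min, and thallium flux is measured in kinetic reads before and after stimulation buffer. Rate constants are normalized to DMSO controls.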
TRPV1 potentiator = HTS Assay for Compounds that Act as Potentiators of the Vanilloid Receptor 1; Transient receptor potential cation channel subfamily V member 1 (Homo sapiens), Q8NER1; AID 540277, 2011; 320,000 compounds, 0.02% hits; TRPV1-expressing cells, Fluo-8 calcium influx, capsaicin EC20 potentiation; potentiation, % at 8.33 µM; in the data active = potentiation above about 80%; inconclusive = between about 30% and that limit; note: 0% is about no effect
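Cells expressing TRPV1 were dye-loaded with Fluo-8 and read kinetically: 10 s baseline, 3 min after compound (agonist portion), then 2 min after EC20 capsaicin (allosteric enhancer portion). Calcium-bound dye fluorescence at 480/520 nm.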
KCNH2 3.1 inh = qHTS for Inhibitors of KCHN2 3.1: Mutant qHTS; Potassium voltage-gated channel subfamily H member 2, brain isoform KCNH2 3.1 (human); U2OS KCNH2 3.1, thallium flux FluxOr; stronger effect = lower value; activity change, % (tested at about 1.8 µM); 340,000 compounds, 0.95% hits;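 active = maximum activity change below -70%; inconclusive = maximum activity change from -70% to -50%; inactive = maximum activity change above -50%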;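 note: thallium influx rate constant from kinetic fluorescence after stimulation buffer; % is set by controls: 0 for no effect and ±100 for the full control effect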
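FluxOr-based Tl+ influx in U2OS cells transduced with KCNH2 3.1 virus; rate constants normalized to DMSO controls.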
TRPV1 ag = HTS Assay for Compounds that Act as Agonists of the Vanilloid Receptor 1. AID 540275, 2011. Transient receptor potential cation channel subfamily V member 1 (Homo sapiens), Q8NER1. 320,000 compounds, 0.19% hits. TRPV1-expressing cells, Fluo-8 calcium influx, agonist mode. activation, % at 8.33 µM; in the data active = activation above about 80%; inconclusive = between about 30% and that limit; note: 0% is about no effect
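Cells expressing TRPV1 were dye-loaded with Fluo-8 and read kinetically: 10 s baseline, 3 min after compound (agonist portion), then 2 min after EC20 capsaicin (allosteric enhancer portion). Calcium-bound dye fluorescence at 480/520 nm.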
TRPML1 inh = qHTS for Inhibitors of the Human Mucolipin Transient Receptor Potential 1 (TRPML1). TRPML1-inducible cells, Ca2+ dye fluorescence, FDSS; stronger effect = lower value; inhibition of EC80 agonist-evoked calcium signal. activity change, negative = inhibition, % (concentration not given with the values). 390,000 compounds, 0.02% hits. AID 624415, 2012; in the data active = activity change below about -50%; inconclusive = between about -30% and that limit;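 note: stimulus is agonist 54-4 at its EC80 concentration; % is set by controls: 0 for no effect and ±100 for the full control effect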
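Calcium fluorescence in TRPML1-DL cells induced overnight with Tet: a 110 s read after compound pin addition, then a 110 s antagonist read after challenge with 54-4 at 4 uM final (EC80).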
TRPML1 agonist = qHTS for Agonists of the Human Mucolipin Transient Receptor Potential 1 (TRPML1). Mucolipin-1 (Homo sapiens), Q9GZU1. TRPML1-expressing cells, Ca2+ dye fluorescence, FDSS. activation, % (no concentration beside the values). 410,000 compounds, 0.12% hits; in the data active = activation above about 50%; inconclusive = mostly about 30% to 49%; note: 0% is about no effect
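In this qHTS format, compounds were pin-transferred onto Ca8-dye-loaded TRPML1-DL cells induced with Tet overnight, and intracellular Ca2+ fluorescence was recorded kinetically for 110 s after a 10 s baseline. A subsequent 4uM final 54-4 (EC80) addition followed by a second 110 s read served as the antagonist phase.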
* = called active by the depositor; i = inactive; ? = inconclusive; / = no result shown.

SMILES	KCNH2 WT inh	TRPV1 potentiator	KCNH2 3.1 inh	TRPV1 ag	TRPML1 inh	TRPML1 agonist
CCC(CC)c1nnc(NC(=O)CC(C)c2ccccc2)s1 (configuration not stated)	-5	1	-72*	-2	2	-1
O=C(CN1CCN(CC(=O)Nc2ccccc2Cl)CC1)NCC1(N2CCOCC2)CCCCC1	1	3	1	0	-10	98*
c1ccc2c(NC3CCCC3)nnc(NC3CCCC3)c2c1	7	-4	-82*	1	-4	23
CCOc1ccccc1NC(=O)c1cccc(NC(=O)c2ccco2)c1	-17	28	9	-3	13	2
CN(C)C(=O)COC(=O)c1cccnc1Nc1ccccc1F	-1	-15	4	15	0	-1
C/C=C/c1ccc(OCC(=O)O)c(OC)c1	4	-2	-4	-3	3	0
CCCCN(c1ccccc1)c1ncnc2c1cnn2-c1ccc(Cl)cc1	/	/	/	/	15	0
COc1ccccc1CN1CCN(Cc2ccc3ccccc3c2)CC1	4	-8	-19	11	12	1
Cc1ccc2c(c1)nnn2C1CCN(C(=O)NCc2ccccc2)CC1	0	-13	-5	89*	-9	-1
Cc1ccc(-c2cc(C(=O)NCCc3ccc(S(N)(=O)=O)cc3)c3ccccc3n2)cc1	2	5	-6	2	23	2
OC(COc1ccccc1)CN1CCC(Cc2ccccc2)CC1 (configuration not stated)	0	24	-115*	6	-1	0
CCOC(=O)C1(CCOc2ccccc2)CCN(Cc2ccc(O)c(OC)c2)CC1	?	-27	-75*	?	-11	1
O=C(NCCc1ccccc1F)c1cc(COc2ccc(F)cc2F)on1	3	/	?	/	-11	0
C=CCn1c(SCC(=O)Nc2ccc(S(N)(=O)=O)cc2)nnc1-c1cnccn1	-143*	24	-12	2	90	-1
CCCSCCCNC(=O)C1CCN(c2nn3cc(-c4ccc(F)cc4)nc3s2)CC1	/	/	/	/	-1	1
CCN(CC)S(=O)(=O)c1cc(NC(=O)c2ccc(Br)s2)ccc1C	-5	-12	10	83*	17	0
C1=Cc2ccccc2/C1=C\c1cc2c3c(c1)CCCN3CCC2	/	/	/	/	/	3
Cc1cccc([C@@H]2[C@@H]3C(=O)N(Cc4ccccc4)C(=O)[C@@H]3[C@]3(C)C(=O)N(c4cccc(Cl)c4)C(=O)N23)c1	-2	7	-74*	2	-4	0
CCC(C)Sc1oc(-c2ccco2)nc1S(=O)(=O)c1ccc(Cl)cc1 (configuration not stated)	/	/	/	/	5	1
COc1ccc(-c2ccnc(SCC(=O)c3ccc(Cl)cc3)n2)cc1	4	-5	-10	26	8	1
CCOC(=O)c1c(C)oc(NC(=O)COc2ccc(Cl)cc2C)c1C#N	-2	16	-75*	1	-10	4
Cc1ccc(CC#N)c(-c2c(CC#N)ccc(C)c2C)c1C	-6	/	7	/	-16	78*
Cc1cc(NC(=O)c2ccc(Cl)cc2)n(CCOC(=O)c2ccc(Cl)cc2)n1	-98*	3	1	1	-15	1
O=C(C[N+]1(CCO)CCOCC1)c1cccc2ccccc12	/	/	/	/	/	0
CCCCCCCCCCCCCCCC[n+]1ccc(/C=C/c2c(C)[nH]c3ccccc23)cc1	/	/	/	/	/	5
SMILES	KCNH2 WT inh	TRPV1 potentiator	KCNH2 3.1 inh	TRPV1 ag	TRPML1 inh	TRPML1 agonist
COc1cc(OC)c(OC)cc1CN1CCN(Cc2cccn2C)CC1	-122*	7	10	4	-7	0
COc1ccc(-c2cc(C3CCN(c4cc(Cl)nc(N)n4)CC3)[nH]n2)cc1	2	1	-15	0	-3	1
Cc1cccc(N2CCN(c3ncnc4c3c(-c3ccccc3)cn4-c3ccccc3)CC2C)c1 (configuration not stated)	/	/	/	/	-26	51*
Cc1ccc(-n2c(Cc3ccccc3)nnc2SCC(=O)NNC(=O)Cc2ccccc2)cc1	0	5	-80*	-4	-5	1
COc1ccc(C(=O)Nc2ccc(N3CCN(Cc4ccccc4)CC3)cc2)cc1	12	2	-85*	4	13	0
Cc1ccccc1C(=O)c1cccn1CC(=O)O	-4	-4	-7	3	51	0
O=C(c1ccc(C(F)(F)F)cc1)C1CCCN(Cc2cccn2-c2ncccn2)C1 (configuration not stated)	-112*	14	-111*	0	9	0
COc1cc(NS(=O)(=O)c2c(C)oc3c(F)c(F)c(F)c(F)c23)cc(OC)c1OC	-78*	0	-9	-2	-2	0
COc1ccc(CCNC(=O)CSc2ccc(-c3ccccc3)nn2)cc1OC	-5	-6	1	-1	-2	0
CC1(C)S[C@@H]2C(C(=O)O)NC(=O)N2C1C(=O)O (some centres not stated)	/	/	/	/	/	0
CSCc1ccc(C(=O)N2CCCC(Nc3ccc4c(c3)OCCO4)C2)o1 (configuration not stated)	14	-6	-5	91*	-29	-1
Cc1cc(C)cc(NC(c2cccc(Cl)c2)c2nnc(-c3ccccc3)o2)c1 (configuration not stated)	/	/	/	/	15	1
O=C(C1=C(O)C(=O)N(c2nccs2)C1c1ccccc1)c1cc2ccccc2o1 (configuration not stated)	-7	4	-11	?	-2	92*
COc1ccc(Br)c2c1-c1nc(NC(=O)c3cccc(C)c3)sc1C2	/	/	/	/	-8	1
CCC1CCCCN1CCCNC(=O)c1ccc(/C=C2/Sc3ccccc3NC2=O)cc1 (configuration not stated)	?	-13	-96*	2	-5	0
Fc1cccc(Cc2noc(CN3CCCN(C4Cc5ccccc5C4)CC3)n2)c1	-136*	12	-91*	-3	13	0
CCOC(=O)c1c(C)[nH]c(C(=O)OC(C(=O)N(C)C)c2ccccc2)c1C (configuration not stated)	/	/	/	/	/	0
CCN1C(=O)[C@H]2[C@@H](c3ccc(C)cc3)N3C(=O)N(c4cccc(Br)c4)C(=O)[C@@]3(C)[C@H]2C1=O	-12	/	-80*	/	18	0
Cc1ccc(Cc2cnc(NC(=O)c3ccco3)s2)cc1	0	2	9	?	-5	4
Cc1c(-c2ccccc2)oc2c(C(=O)N3CCN(c4ccc([N+](=O)[O-])cc4)CC3)cccc2c1=O	-103*	1	-71*	0	2	1
O=C(NCc1ccc2c(c1)OCO2)Nc1ccc(F)cc1	-33	-4	-16	?	12	1
COc1cc(Cn2c(=O)sc3ccccc32)ccc1OCCC(C)C	/	/	/	/	-9	4
CN(C)/[N+]([O-])=N/Oc1ccc([N+](=O)[O-])cc1[N+](=O)[O-]	/	/	/	/	-13	1

From PubChem
